PubChem BioAssay AID1159580 (chemical genetic matrix, 2015)
“And” between values parts separate entries of the source, which are not always exact repeats. Equal entries are not always repeated. Among all 5,500 compounds or so, about 2,000 (36%) were called active. Inconclusive results (about 18%) are left out. Rule as the data show it: active = normalized growth mostly below about 0.91 (no sharp cut-off); inconclusive = no clear call, values can overlap the other calls; inactive = mostly above about 0.92. This is one part of the list.

Experiment: chemical genetic growth profiling, strain panel (AID 1159580);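 also: tested at 20 µM; growth read once vehicle control cultures reached saturation at 30 °C; 1 = growth at the plate median or of vehicle wells; lower values mean less growth of the strain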
Conditions: S. cerevisiae deletion strains, growth OD

Measured: normalized growth

CC12CC3CC(C)(C1)CC(N)(C3)C2
inactive: locus YAL013W, strain DEP1, hits give low values 1 and 0.983 | locus YAL021C, strain ccr4, hits give low values 1 | locus YAL026C, strain drs2, hits give low values 0.99 | locus YAL030W, strain snc1, hits give low values 0.976 | locus YAL040C, strain CLN3, hits give low values 1.06 | locus YBL061C, strain skt5, hits give low values 0.977 | locus YBR009C, strain hhf1, hits give low values 0.993 | locus YBR021W, strain FUR4, hits give low values 1.02 | locus YBR023C, strain chs3, hits give low values 0.985 | locus YBR171W, strain sec66, hits give low values 0.98 | locus YBR229C, strain ROT2, hits give low values 0.997 | locus YBR231C, strain swc5, hits give low values 0.963 | locus YBR279W, strain paf1, hits give low values 0.981 | locus YCL011C, strain gbp2, hits give low values 1.01 | locus YCL016C, strain dcc1, hits give low values 1.01 | locus YCL029C, strain bik1, hits give low values 1.02 | locus YCL061C, strain MRC1 (second series), hits give low values 0.994 | locus YCL061C, strain MRC1, hits give low values 0.989 | locus YCL069W, strain vba3, hits give low values 0.992 | locus YCR088W, strain abp1, hits give low values 0.982 | locus YDL005C, strain med2, hits give low values 0.988 | locus YDL035C, strain GPR1, hits give low values 0.999 | locus YDL040C, strain nat1, hits give low values 0.986 | locus YDL074C, strain BRE1, hits give low values 1.03 | locus YDL101C, strain DUN1, hits give low values 1.02 | locus YDL134C, strain PPH21, hits give low values 1 | locus YDL185W, strain tfp1, hits give low values 1.01 | locus YDL192W, strain arf1, hits give low values 1.01 | locus YDR001C, strain nth1, hits give low values 0.999 | locus YDR069C, strain doa4, hits give low values 0.983 | locus YDR101C, strain arx1, hits give low values 1.01 | locus YDR137W, strain rgp1, hits give low values 1.01 | locus YDR150W, strain NUM1, hits give low values 0.996 and 1 | locus YDR159W, strain sac3, hits give low values 0.962 | locus YDR162C, strain NBP2, hits give low values 1.01 | locus YDR195W, strain ref2 0.94 | locus YDR297W, strain sur2, hits give low values 0.988 | locus YDR318W, strain mcm21, hits give low values 1.02 | locus YDR334W, strain swr1, hits give low values 1.01 | locus YDR335W, strain msn5, hits give low values 0.986 | locus YDR363W, strain ESC2, hits give low values 0.959 | locus YDR388W, hits give low values 1.01 | locus YDR392W, strain spt3, hits give low values 0.993 | locus YDR502C, strain sam2, hits give low values 1.01 | locus YEL003W, strain gim4, hits give low values 0.986 | locus YEL037C, strain rad23, hits give low values 0.981 | locus YEL061C, strain CIN8 (second series), hits give low values 0.971 | locus YEL061C, strain CIN8, hits give low values 1 | locus YER002W, strain NOP16, hits give low values 1.02 | locus YER015W, strain faa2, hits give low values 0.998 | locus YER016W, strain bim1, hits give low values 0.979 | locus YER110C, hits give low values 1 | locus YER111C, strain swi4, hits give low values 0.983 | locus YER155C, strain BEM2 (second series), hits give low values 0.989 | locus YER155C, strain BEM2, hits give low values 1.01 | locus YER167W, strain BCK2, hits give low values 1.01 | locus YFR010W, strain ubp6, hits give low values 0.988 | locus YGL078C, strain dbp3, hits give low values 0.999 | locus YGL086W, strain mad1, hits give low values 0.988 | locus YGL167C, strain pmr1, hits give low values 1.01 | locus YGL173C, strain kem1, hits give low values 0.957 | locus YGL227W, strain vid30, hits give low values 0.994 | locus YGL240W, strain doc1, hits give low values 0.966 | locus YGL248W, strain PDE1, hits give low values 0.999 | locus YGL253W, strain hxk2, hits give low values 0.977 | locus YGR078C, strain PAC10, hits give low values 1.02 and 0.97 | locus YGR135W, strain pre9, hits give low values 1.01 | locus YGR229C, strain SMI1, hits give low values 1.02 | locus YGR252W, strain gcn5, hits give low values 0.968 | locus YHR013C, strain ard1, hits give low values 0.983 | locus YHR027C, strain rpn1, hits give low values 0.995 | locus YHR030C, strain SLT2, hits give low values 1.01 and 0.993 | locus YHR079C, strain IRE1 (second series), hits give low values 1.01 | locus YHR079C, strain IRE1, hits give low values 0.965 | locus YHR094C, strain hxt1, hits give low values 1.01 | locus YHR129C, strain ARP1, hits give low values 1.02 | locus YHR142W, strain chs7, hits give low values 0.963 | locus YHR200W, strain rpn10, hits give low values 1 | locus YIL066C, strain RNR3, hits give low values 1.01 | locus YIL073C, strain SPO22, hits give low values 1.09 | locus YIL125W, strain kgd1, hits give low values 1 | locus YIR030C, strain dcg1, hits give low values 1.01 | locus YJL092W, strain hpr5, hits give low values 0.983 | locus YJL095W, strain BCK1 (second series), hits give low values 0.985 | locus YJL095W, strain BCK1, hits give low values 1.04 and 1 | locus YJL115W, strain asf1, hits give low values 0.976 | locus YJL129C, strain trk1, hits give low values 0.958 | locus YJL134W, strain LCB3, hits give low values 0.999 | locus YJL154C, strain vps35, hits give low values 0.972 | locus YJL164C, strain tpk1, hits give low values 1.01 | locus YJL166W, strain qcr8, hits give low values 0.984 | locus YJL168C, strain set2, hits give low values 1 | locus YJL187C, strain SWE1 (second series), hits give low values 1.02 | locus YJL187C, strain SWE1, hits give low values 0.992 | locus YJR043C, strain POL32, hits give low values 1.01 | locus YJR066W, strain TOR1, hits give low values 0.923
